# Screening results: PubChem, National Center for Advancing Translational Sciences (NCATS)
# FBPA Giardia inh: Giardia lamblia aldolase inhibition; A8B2U2; purified Giardia FBPA; Potency, µM (doses to about 59.6 µM), inactives show at the top dose activity, negative = inhibition, actives largely listed as inhibitors; 290,000 tested, 0.71% active; AID 2451; note: potency is the fitted concentration of half-maximal effect; % is set by controls: 0 for no effect and ±100 for the full control effect; nearly all actives have a fitted effect of over 55% in size
# Target sequence (A8B2U2 whole entry, looked up): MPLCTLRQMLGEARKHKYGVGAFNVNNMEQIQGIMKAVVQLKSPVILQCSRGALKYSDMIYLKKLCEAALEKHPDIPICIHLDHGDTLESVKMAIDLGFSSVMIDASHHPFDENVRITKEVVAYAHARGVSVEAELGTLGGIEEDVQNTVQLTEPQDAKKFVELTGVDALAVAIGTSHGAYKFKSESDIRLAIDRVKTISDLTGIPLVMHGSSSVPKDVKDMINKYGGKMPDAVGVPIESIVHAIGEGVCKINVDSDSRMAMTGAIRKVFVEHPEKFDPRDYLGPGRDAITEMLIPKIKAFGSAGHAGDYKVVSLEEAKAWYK
#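 40 nM FBPA preincubated 10 min at RT with compound (up to 57.5 uM final), then substrate plus GAPDH/TPI/NAD/arsenate coupling and diaphorase/resazurin added. Fluorescence read after 20 min at RT, 525/598 nm.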
# LmPK inh: LmPK (Leishmania mexicana) enzyme inhibition; Q27686; purified LmPK, Kinase-Glo ATP luminescence, 1 h; Potency, µM (highest dose often 57.5 µM), for inactives: top-dose activity change, negative = inhibition, usual class: inhibitors; 290,000 tested, 0.37% active; note: potency is the fitted concentration of half-maximal effect; % is set by controls: 0 for no effect and ±100 for the full control effect
#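 qHTS format; LmPK 0.1 nM; substrates PEP 0.5 mM and ADP 0.1 mM. One-hour room-temperature incubation, then coupled luciferase luminescence; 0.5 nM enzyme wells mark activation.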
# NS1 function inh: blocks influenza NS1 protein function; Potency, µM (highest dose often 46.1 µM), without a hit: top-dose activity, positive = more growth; 270,000 tested, 0.4% active; AID 2326; calls by dose curve; note: potency is the fitted concentration of half-maximal effect; actives are rising curves; nearly all actives have a fitted effect of over 50% in size
#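 Read-out: OD600 growth recovery of NS1-expressing budding yeast. Cells grown overnight at 30C in -URA glucose medium, washed, resuspended and diluted 1:100 in 2% galactose assay medium, pH 6.0. Same strain lacking NS1 served as positive control.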
# CHX counter: affects cycloheximide protein synthesis inhibition readout, counter-screen; cell reporter, cycloheximide protein synthesis inhibition counterscreen; max response, %; 300,000 tested, 12% active; AID 2314; in the data active = max response mostly above about 13%, no sharp cut-off; inactive = mostly below about 14%; note: read at 38.3 µM for the half of the compounds with a filed dose; 0% is about no effect
# Shiga inhibitor: blocks Shiga toxin action in Vero cells | AID 2315 | inhibition, % at 38.7 µM | Vero cells, Shiga toxin protein synthesis inhibition reporter | 290,000 tested, 9.2% active; in the data active = inhibition mostly above about 28%, no sharp cut-off; inactive = mostly below about 43%; note: 0% is about no effect
# * = called active by the depositor; ? = inconclusive; . = no result given; + = active, no number; ! = a repeat was not active; [ ] = dose if it differs, or a comment. This is a sample that favours compounds with a hit; in the whole collection about 14% have one here. Unless noted, calls come from the whole dose curve; as a rule, active = well fitted curve in the direction sought with a large enough effect; inconclusive = small, poorly fitted or top-dose-only effect, or another doubt; inactive = no such curve, though single readings can be large; an effect the other way counts as inactive or inconclusive.
SMILES,FBPA Giardia inh,LmPK inh,NS1 function inh,CHX counter,Shiga inhibitor
O=Cc1ccccc1-n1cccn1,0%,5%,.,31*,-9
CCC(=O)NNC(=O)CCC(=O)Nc1ccccc1,.,-3%,7%,1,-16
COc1ccc(Nc2nc(N)nc(CSC(=S)N3CCCCC3)n2)cc1,-16%,0%,.,48*,36*
CC(=O)c1ccc(C2C=CC(O)C(CO)O2)cc1 (centres undefined),-1%[12.9 µM],.,.,.,.
CN(c1ccccc1)c1nc(N)c([N+](=O)[O-])c(N2CCCCCC2)n1,0%,6%,-5%,21*,56*
O=C(Nc1ccc(Cl)cn1)c1ccc([N+](=O)[O-])o1,-23%,?,-59%,45*,119*
COc1cccc(OCc2nnc(-c3cccs3)o2)c1,4%,0%,-4%,33*,33*
Clc1ccccc1-c1nc(NCc2cccnc2)c2ccccc2n1,10%,.,.,.,.
CCCc1nc(SCc2ccccc2Cl)n[nH]1,-21%,-7%,-69%,24*,23
CCC[C@@H]1CC2=CC(=O)CC[C@]2(C)[C@H]2CC[C@@]3(C)[C@@H](CC[C@@]34CCC(=O)O4)[C@H]12,-2%,.,.,-9,-6
O=C(O)c1ccc(NC(=O)c2cn(-c3ccccc3)nc2-c2ccc(Br)cc2)cc1,-8%,2%,-8%,-6,-9
O=S(=O)(Cc1ccc(Cl)cc1)Nc1ccc(Cl)cn1,-5%,10%,10%,11,25*
COc1cc(Cl)ccc1OCc1cc(C(=O)N(C)Cc2cccc3cnccc23)no1,.,-1%,-67%,61*,70*
COCCN=C1OC(=O)N2C(=O)C3=C4C(C[C@H]5C(=O)N(CC(=O)OC)C(=O)[C@H]5[C@H]4[C@@]12Cc1ccccc1)[C@H]1C(=O)N(CC(=O)OC)C(=O)[C@H]1[C@H]3C (some centres undefined),-1%,.,.,.,.
Clc1ccccc1C1=CC(c2ccco2)n2nnnc2N1 (centres undefined),2%,-1%,-8%,1,-3
Cc1cc(NC(=O)CN2CCCC(C)C2)no1 (centres undefined),-2%,3%,1%,13*,49*
C/C(=N\Nc1ccc(Cl)cc1)c1ccncc1,12%,-11%,-43%,21*,47
CCN(CC)C(=O)COc1ccc(Br)cc1Cl,6%,0%,0%,-3,-3
ClCC1=Nc2cccc3cccc(c23)N1,?,2%,1%,-2,9
CC(C)n1c(NCc2ccc(N(C)C)cc2)nc2ccccc21,1%,1%,-13%,7,29
O=C(Cc1ccc(Cl)cc1)Nc1ccccc1N1CCN(C(=O)c2ccccc2)CC1,.,1%,-50%,1,-1
CC(CCc1ccccc1)NC(=O)c1cccs1 (centres undefined),-5%,2%,-23%,-4,-2
Cc1cccc(CCNC(=O)C2CCCN(c3cnccn3)C2)c1 (centres undefined),-16%,5%,7%,3,1
CC(CCC(=O)O)C1CC[C@H]2C3CCC4CC(=O)CCC4(C)[C@H]3CC(=O)C12C (some centres undefined),-10%,-1%,8%,-4,-6
CC(C)=CCC/C(C)=C/CO/N=C1/C[C@@H](O)[C@@H](O)[C@@H]2[C@@H]3C(=O)N(C[C@@H]4CCCO4)C(=O)[C@H]3CC[C@H]12,-2%[12.9 µM],.,.,.,.
SMILES,FBPA Giardia inh,LmPK inh,NS1 function inh,CHX counter,Shiga inhibitor
O=C(COC(=O)C1=COCCO1)NC1CCCCCCC1,-1%,-12%,.,29*,46*
Cc1cc(C)cc(COc2ccc3c(C)c(CC(=O)O)c(=O)oc3c2C)c1,19%,5%,4%,-3,-3
O=C(CCC(=O)N1CCOc2ccccc21)Nc1cc(F)ccc1F,1%,-4%,-13%,-2,-2
CCCC(C)C(=O)Nc1ccc2c(c1)OCCO2 (centres undefined),1%,-2%,5%,50*,86*
CCCCN(C(=O)CNC(=O)c1ccco1)C(C(=O)NC1CCCCC1)c1cccnc1 (centres undefined),-1%,12%,12%,-2,-17
O=C(NCCO)C(=O)Nc1cc2c3c(c1)CCN3C(=O)CC2,-2%,2%,-8%,-4,-4
Cc1ccccc1NC(=S)c1nc2ccccc2[nH]1,?,-6%,-66%,42*,+
COc1ccc(-n2ncc3c2CC(C)(C)CC3NC(=O)c2cnc(C)cn2)cc1 (centres undefined),11%,0%,-7%,11,-3
COc1ccc(/C=N/NC(=O)c2ccccc2O)cc1Cn1nnc2ccccc21,6%,3%,-14%,22*,50*
O=S(=O)(Cc1ccccc1)N1CCN(Cc2ccc(F)cc2Cl)CC1,.,-4%,14%,-2,-18
CCCCOc1ccc(C2=NNC(=O)CC2)cc1,10%,-4%,0%,15,40*
O=C(Nc1ccc(Cl)cn1)C1COc2ccccc2O1 (centres undefined),1%,4%,0%,29*,51*
COCC1CCN(C(=O)C2CCC(=O)N(C3CCCC3)C2)CC1 (centres undefined),8%,0%,10%,15*,49
NC(=O)[C@@H]1CCCN1Cc1nc(-c2ccc(C(F)(F)F)cc2)no1,5%,-2%,3%,16*,12
CC(C)[C@H](NC(=O)[C@@H]1CSSC[C@H](NC(=O)[C@H](CC(=O)O)NC(=O)[C@H](C)NC(=O)[C@@H](NC(=O)CNC(=O)[C@H](C)N)[C@@H](C)O)C(=O)N[C@@H](Cc2ccccc2)C(=O)N[C@@H](Cc2c[nH]c3ccccc23)C(=O)N[C@@H](CCCCN)C(=O)N[C@@H](Cc2ccc(O)cc2)C(=O)N1)C(=O)O,-1%,.,.,-2,-6
Cc1ccc(C)c(NC(=O)/C(C#N)=C/c2cn(CC(=O)NCc3ccco3)c3ccccc23)c1,0%,2%,6%,-3,-13
CCN1C(=O)CC(C(=O)OC)=C1C,-5%,1%,.,-3,-6
COc1cc(-c2noc(-c3ccco3)n2)cc(OC)c1OC,0%,3%,-11%,18*,80*
CCCN(CCC)C(=O)c1ccc2c(c1)N(CC)C(=O)c1ccccc1S2(=O)=O,4%,7%,-6%,-5,-8
COc1cccc(NC(=O)c2ccn(C)n2)c1,-5%,-26%,1%,41*,72*
CCOC(=O)[C@H](CCc1ccccc1)N[C@@H](C)C(=O)N1[C@H](C(=O)O)C[C@H]2CCC[C@@H]21,1%[21.7 µM],.,.,.,.
CC(C)Sc1nc(N)nc(-c2cccs2)c1C#N,2%,4%,-28%,33*,105*
COc1ccc2nc(NC(=O)c3ccco3)sc2c1,1%,?,-34%,20*,60*
Clc1cccc(/C=N/Nc2nnc(Cl)c3ccccc23)c1,-10%,-3%,-11%,19,62*
Cc1c(C)c2cc(Cl)c(O)c(CN(C)C)c2oc1=O,-27%,-5%,-17%,-2,-16
SMILES,FBPA Giardia inh,LmPK inh,NS1 function inh,CHX counter,Shiga inhibitor
Cc1n[nH]c(C)c1CCOc1ccc(C(C)C)cc1,3%,1%,-69%,32,49*
CC(C)OCCCNC(=O)c1ccccc1NC(=O)C1=CSCCO1,.,0%,-21%,-2,-2
Cc1ccc2[nH]c(-c3cccc(F)c3)cc(=O)c2c1,-1%[89.2 µM],2%,-6%,15*!,+!
COc1ccc(N2CCN(CCC(O)c3ccc4ccccc4c3)CC2)cc1 (centres undefined),6%,-6%,0%,1,9
CCc1ccc(NC(=O)Cn2cc([N+](=O)[O-])nc2C)cc1,5%,-6%,14%,2,-7
CC1CN(Cc2csc(-c3ccc(Cl)cc3)n2)CC(C)O1 (centres undefined),?,3%,.,47,117*
